Drawing on PubChem BioAssay (Tox21), this text covers Potency and outcome for eight compounds.

The nature of assay [1]: A CellTox Green Cytotoxicity Assay to monitor cytotoxicity in HEK293 cells - 32 hour (AID 1224881). Also: nearly all actives have a fitted effect of over 40% in size. Also: potency is read from the fitted curve at half-maximal effect. In outline:
(§1)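 Each value comes from one timepoint of a single continuous run in which HEK293 cells with CellTox Green were exposed to compound for up to 40 h at 37 C, dye fluorescence rising with cell death.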

A short description of assay [2]: A CellTox Green Cytotoxicity Assay to monitor cytotoxicity in HepG2 cells - 0 hour (AID 1224882). Also: nearly all actives have a fitted effect of over 35% in size. In a few lines:
(§2)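 Continuous culture of HepG2 cells with a membrane-impermeant DNA dye; rising fluorescence marks dead cells. Compound exposure lasted up to 40 h at 37 C, with reads every 8 h from 0 h.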

A short description of assay [3]: A CellTox Green Cytotoxicity Assay to monitor cytotoxicity in HEK293 cells - 8 hour (AID 1224884). Also: nearly all actives have a fitted effect of over 35% in size. In outline: as §1
Assay [4] can be described thus: qHTS RealTime-Glo MT Cell Viability Assay in HepG2 cells - 16 hour (AID 1224885). Also: nearly all actives have a fitted effect of over 50% in size. Also: potency is read from the fitted curve at half-maximal effect. In outline: (§3)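 Compound treatment began 5 h after plating HepG2 cells (600/well) with NanoLuc luciferase and prosubstrate. Plates stayed at 37 C for 40 h; luminescence was captured at six time points, 0 h through 40 h.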
For orientation: Quantitative high-throughput screening tests each substance at several concentrations.

A short description of assay [5]: qHTS RealTime-Glo MT Cell Viability Assay in HEK293 cells - 24 hour (AID 1224886). Also: nearly all actives have a fitted effect of over 50% in size. Also: potency is read from the fitted curve at half-maximal effect. In a few lines:
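Quantitative high-throughput screen of the Tox21 10K library in HEK293: cells and RealTime-Glo reagents plated together, compound added at 5 h, luminescence monitored through 40 h at 37 C.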

Assay [6] can be described thus: qHTS RealTime-Glo MT Cell Viability Assay in HEK293 cells - 8 hour (AID 1224887). Also: nearly all actives have a fitted effect of over 50% in size. Also: potency is read from the fitted curve at half-maximal effect. In outline: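 qHTS format; HEK293 cells with NanoLuc/prosubstrate reagent, 37 C/5% CO2 for 5 h pre-dosing; compounds 23 nL in DMSO; luminescence at each time point reflects viable cells.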
A short description of assay [7]: A CellTox Green Cytotoxicity Assay to monitor cytotoxicity in HEK293 cells - 16 hour (AID 1224888). Also: nearly all actives have a fitted effect of over 35% in size. Also: potency is read from the fitted curve at half-maximal effect. In outline:
as §1

A short description of assay [8]: qHTS RealTime-Glo MT Cell Viability Assay in HepG2 cells - 0 hour (AID 1224889). Also: nearly all actives have a fitted effect of over 50% in size. Also: potency is read from the fitted curve at half-maximal effect. In outline: as §3
Assay [9] in a line: A CellTox Green Cytotoxicity Assay to monitor cytotoxicity in HepG2 cells - 8 hour (AID 1224890). Also: nearly all actives have a fitted effect of over 45% in size. Also: potency is read from the fitted curve at half-maximal effect. In a few lines: as §2
Assay [10] can be described thus: qHTS assay to identify small molecule antagonists of the estrogen receptor alpha (ER-alpha) signaling pathway using the BG1 cell line in the presence of 0.1 nM 17-beta-estradiol - cell viability counter screen (AID 1259241). Also: nearly all actives have a fitted effect of over 40% in size. Also: potency is read from the fitted curve at half-maximal effect. In outline: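 Live-cell protease activity (CellTiter-Fluor fluorescence, 30 min) was read in the same wells after VM7Luc4E2 cells had been exposed to compounds with 0.1 nM 17beta-estradiol for 22 hr at 37C.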

A short description of assay [11]: qHTS assay to identify small molecule antagonists of the androgen receptor (AR) signaling pathway using the MDA cell line in the presence of 0.5 nM R1881 - cell viability counter screen (AID 1259242). Also: nearly all actives have a fitted effect of over 45% in size. Also: potency is read from the fitted curve at half-maximal effect. In a few lines: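 Fluorescence from CellTiter-Fluor, which reports protease activity of live cells, was read 30 min after reagent addition to MDA-kb2 cells that had been incubated 16 hr with compound and 0.5 nM R1881.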

For assay [12], the target named is Estrogen receptor (Homo sapiens) (UniProt P03372). The assay can be described thus: qHTS assay to identify small molecule antagonists of the estrogen receptor alpha (ER-alpha) signaling pathway using the BG1 cell line in the presence of 0.1 nM 17-beta-estradiol (AID 1259244). Also: nearly all actives have a fitted effect of over 50% in size. Also: potency is read from the fitted curve at half-maximal effect. In a few lines: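 Quantitative high-throughput screen in VM7Luc4E2 cells: compound plus 0.1 nM E2 (final), 22 h, 37C, 5% CO2; ONE-Glo added, 30 min room temperature, luminescence measured.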
Estrogen receptor (Homo sapiens), sequence (P03372 whole entry, looked up): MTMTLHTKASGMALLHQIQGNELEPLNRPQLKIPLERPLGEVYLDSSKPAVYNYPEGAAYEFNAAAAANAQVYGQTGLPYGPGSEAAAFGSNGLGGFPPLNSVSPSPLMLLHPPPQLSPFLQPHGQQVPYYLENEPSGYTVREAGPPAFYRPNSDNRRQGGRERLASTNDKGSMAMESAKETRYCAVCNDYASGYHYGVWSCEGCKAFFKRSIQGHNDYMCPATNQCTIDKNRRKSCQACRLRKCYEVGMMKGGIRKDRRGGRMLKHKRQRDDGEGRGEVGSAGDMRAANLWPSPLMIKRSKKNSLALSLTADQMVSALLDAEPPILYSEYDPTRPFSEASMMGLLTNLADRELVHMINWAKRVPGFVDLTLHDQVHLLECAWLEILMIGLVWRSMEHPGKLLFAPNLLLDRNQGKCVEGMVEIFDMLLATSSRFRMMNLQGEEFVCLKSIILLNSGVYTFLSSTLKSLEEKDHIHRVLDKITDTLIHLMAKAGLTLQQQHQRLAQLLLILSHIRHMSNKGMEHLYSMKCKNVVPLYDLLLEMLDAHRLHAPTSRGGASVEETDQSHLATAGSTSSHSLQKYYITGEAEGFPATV

Assay [13] in a line: qHTS assay to identify small molecule phospholipidosis (PLD) inducers (AID 1259344; active = well fitted curve in the direction sought with a large enough effect; an effect the other way counts as inactive or inconclusive). In a few lines: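 HepG2 cells grown on collagen I take up LipidTOX Red while exposed to compound for 24 h; after fixation they are imaged at 20x and pit metrics are extracted.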
The nature of assay [14]: qHTS assay to identify small molecule HDAC inhibitors (AID 1259364). Also: top concentration of the series differs between compounds; nearly all actives have a fitted effect of over 45% in size. In a few lines: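 Endogenous HDAC class I/II activity was measured in wild-type HCT-116 cells by HDAC-Glo luminescence after 2 h compound treatment.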
Assay [15] is described as follows: qHTS assay to identify small molecule agonists of the sonic hedgehog signaling (Shh) pathway - cell viability counter screen (AID 1259366). Also: nearly all actives have a fitted effect of over 50% in size. Also: potency is read from the fitted curve at half-maximal effect. In outline: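 CellTiter-Fluor fluorescence read-out, 1 hr at 37C, added after 23hr compound exposure. Cells: 3T3 Gli1-Luc, an NIH/3T3 clone with stably integrated Gli1-Luc reporter, plated 4hr before compound.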
Assay [16] is described as follows: qHTS assay to identify small molecule antagonists of the sonic hedgehog signaling (Shh) pathway - cell viability counter screen (AID 1259367). Also: nearly all actives have a fitted effect of over 55% in size. Also: potency is read from the fitted curve at half-maximal effect. In outline: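 After a 4 hr settling period, 3T3 Gli1-Luc cells were treated with DMSO-dissolved chemicals and conditioned medium, kept 24 hr at 37C in 5% CO2, and assayed for viability by CellTiter-Fluor fluorescence following 1 hr reagent incubation.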

A short description of assay [17]: qHTS assay to identify small molecule agonists of the sonic hedgehog signaling (Shh) pathway (AID 1259368; calls by dose curve;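 also: NIH/3T3-derived 3T3Gli1-Luc cells carrying a stable Gli1-driven firefly luciferase reporter; series mostly up to about 92 µM; nearly all actives have a fitted effect of over 15% in size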). In outline:
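Luminescent signal was taken as a measure of Gli1-controlled luciferase expression in stably transfected NIH/3T3-derived cells that had been treated for 24 hr with compounds delivered in DMSO.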

A short description of assay [18]: qHTS assay to identify small molecule HDAC inhibitors - cell viability counter screen (AID 1259365). Also: nearly all actives have a fitted effect of over 50% in size. Also: potency is read from the fitted curve at half-maximal effect. In outline: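 HCT-116 (wild type), 1,500 cells/well, overnight 37C/5% CO2; compound in DMSO 2hr; CellTiter-Glo 30min RT; luminescence read.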
The nature of assay [19]: A CellTox Green Cytotoxicity Assay to monitor cytotoxicity in HepG2 cells - 32 hour (AID 1224883). Also: nearly all actives have a fitted effect of over 50% in size. Also: potency is read from the fitted curve at half-maximal effect. In a few lines: as §2
Assay [20] addresses Androgen receptor (Homo sapiens) (UniProt P10275). The assay can be described thus: qHTS assay to identify small molecule antagonists of the androgen receptor (AR) signaling pathway using the MDA cell line in the presence of 0.5 nM R1881 (AID 1259243). In a few lines:
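Inhibition of R1881 (0.5 nM final) induced reporter signal was measured in human MDA-kb2 cells; note the MMTV promoter also responds to GR. Exposure lasted 16 hr at 37C.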

Several values for one entry are separate records, joined by “and”; a condition that tells them apart may be missing. Equal entries are not always repeated. Results filed as inconclusive are left out. The source holds several records for some structures; these can differ, active in one and inactive in another. Activity calls are given as the source filed them. Unless noted, calls follow the shape of the dose curve; as a rule, active = well fitted curve in the direction sought with a large enough effect in the repeat runs; inconclusive = weak or mixed curves; inactive = no such curve, though single readings can be large; an effect the other way counts as inactive or inconclusive.

Androgen receptor (Homo sapiens), sequence (P10275 whole entry, looked up): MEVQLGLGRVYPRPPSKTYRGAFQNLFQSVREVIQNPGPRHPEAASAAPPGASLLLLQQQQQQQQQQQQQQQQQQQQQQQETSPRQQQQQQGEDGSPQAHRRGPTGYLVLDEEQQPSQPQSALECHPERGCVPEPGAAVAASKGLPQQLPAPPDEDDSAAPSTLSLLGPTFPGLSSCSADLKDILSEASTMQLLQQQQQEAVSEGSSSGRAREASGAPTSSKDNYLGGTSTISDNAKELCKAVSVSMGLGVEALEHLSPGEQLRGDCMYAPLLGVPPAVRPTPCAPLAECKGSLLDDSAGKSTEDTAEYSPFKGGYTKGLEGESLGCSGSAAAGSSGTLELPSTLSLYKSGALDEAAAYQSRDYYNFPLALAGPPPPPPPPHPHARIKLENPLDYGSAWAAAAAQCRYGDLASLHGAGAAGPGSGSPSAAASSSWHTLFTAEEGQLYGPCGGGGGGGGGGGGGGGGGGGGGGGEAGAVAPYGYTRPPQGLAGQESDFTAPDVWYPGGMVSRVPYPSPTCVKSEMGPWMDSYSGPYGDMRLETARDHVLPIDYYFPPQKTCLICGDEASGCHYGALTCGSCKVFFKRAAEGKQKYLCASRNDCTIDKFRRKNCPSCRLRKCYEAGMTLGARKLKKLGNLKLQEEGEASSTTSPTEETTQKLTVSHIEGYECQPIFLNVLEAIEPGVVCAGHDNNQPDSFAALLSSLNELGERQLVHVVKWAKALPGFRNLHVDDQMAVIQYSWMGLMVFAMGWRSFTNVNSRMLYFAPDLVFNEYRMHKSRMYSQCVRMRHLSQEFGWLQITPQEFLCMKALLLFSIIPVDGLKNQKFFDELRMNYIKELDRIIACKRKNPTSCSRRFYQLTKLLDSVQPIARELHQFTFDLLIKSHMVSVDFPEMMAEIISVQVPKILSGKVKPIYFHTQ

Turning to `C[C@]12C/C(=C/O)C(=O)C[C@@H]1CC[C@@H]1[C@@H]2CC[C@@]2(C)[C@H]1CC[C@]2(C)O`, the Potency was 44.1 µM (active) and inactive in assay [1]; 49.4 µM (active) and inactive in assay [5]; 55 µM (active) and 21.1 µM (active) in [15]; 61.7 µM (active) in assay [16]. Besides, the Potency entry in [2], in assay [3], in [4], in [6], in [7] and in [8] was “inactive” throughout. Also, the Potency result in assay [9], in assay [10], in [11], in assay [12], in assay [14] and in assay [17] was “inactive” each time. Further, the compound was called inactive in assay [13].
With `CCO/N=C(\CC)C1=C(O)CC(c2c(C)cc(C)cc2C)CC1=O` (stereo not drawn), the Potency result in assay [1], in assay [2], in [3], in assay [4], in assay [7] and in assay [10] was “inactive” in each case. For the same compound, the Potency result in assay [11], in [12], in assay [14], in assay [18], in assay [16] and in assay [17] was “inactive” in each case.
With `COc1ccc2[nH]cc(CCN(C(C)C)C(C)C)c2c1`, the Potency result in [1], in [2], in assay [3], in [4], in assay [5] and in assay [6] was “inactive” in each case. The Potency result in [7], in [8], in assay [9], in [10], in assay [11] and in [14] was “inactive” throughout. Besides, the Potency entry in assay [18], in assay [15], in assay [16] and in [17] was “inactive” each time. Besides, in assay [13], the compound was classed as inactive.
Turning to `N#Cc1sc2c(=O)c3ccccc3c(=O)c=2sc1C#N`, the Potency in assay [1] is 13.8 µM (active); in assay [19] it was 13.8 µM (active); in assay [4], 9.77 µM (active); in assay [5], 15.5 µM (active); in [6], 6.92 µM (active); in assay [7], 43.6 µM (active). For the same compound, the Potency is 21.9 µM (active) in assay [8]; 54.9 µM (active) in [9]; 5.45 µM (active) in assay [10]; 13.7 µM (active) in [11]; 4.86 µM (active) in assay [20]; 2.43 µM (active) in [12]. The results for the Potency in assay [18], in [15] and in [16] were 30.6 µM (active), 8.63 µM (active) and 9.69 µM (active), respectively. Also, the Potency entry in [3] and in assay [17] was “inactive” in each case.
As for `CC(C)C(Nc1ccc(C(F)(F)F)cc1Cl)C(=O)OC(C#N)c1cccc(Oc2ccccc2)c1` (stereo not drawn), the Potency entry in assay [1], in [19], in assay [3], in [4], in assay [5] and in [7] was “inactive” in each case. The Potency entry in [8], in assay [9], in [10], in assay [11], in assay [12] and in assay [14] was “inactive” each time. Also, the Potency entry in assay [18], in assay [15] and in [16] was “inactive” each time.
On to `Nc1cc(Cl)ccc1Cl`, for which the Potency result in [1], in assay [19], in assay [3], in [4], in assay [5] and in assay [6] was “inactive” each time. Also, the Potency entry in [8], in assay [9], in assay [10], in assay [11], in [14] and in assay [18] was “inactive” each time. The Potency result in [15], in assay [16] and in assay [17] was “inactive” each time.
For the compound `CCn1cc[n+](C)c1` (tested in a mixture with another compound), the Potency entry in [1], in assay [19], in assay [3], in assay [4], in assay [5] and in assay [6] was “inactive” in each case. For the same compound, the Potency entry in assay [7], in assay [8], in assay [9], in assay [10], in assay [11] and in assay [15] was “inactive” throughout. Moreover, the Potency result in assay [16] and in assay [17] was “inactive” throughout.
In the case of `CCCCN(CCCC)C(=S)[S-].CCCCN(CCCC)C(=S)[S-].[Ni+2]`, the Potency entry in assay [1], in assay [19], in assay [3], in assay [4], in assay [5] and in assay [6] was “inactive” in each case. Moreover, the Potency result in assay [7], in [8], in assay [9], in assay [10], in [11] and in assay [12] was “inactive” in each case. For the same compound, the Potency result in assay [14], in assay [15], in [16] and in [17] was “inactive” throughout.
